Measured values taken from the GenesisPotency data set.
The campaign covered roughly 290,000 compounds. About 3,000 (1%) were called active. Cut-off read from the data, not from the text of the source: active = inhibition mostly above about 36% (no sharp cut-off); inactive = mostly below about 34%. Many of the other results were omitted from the sample, so actives are more common in it than they were.

biological target: T1, Nucleotide-binding oligomerization domain-containing protein 1, Homo sapiens (UniProt Q9Y239); test: inhibition of NOD1-driven NF-kB reporter – cell-based, luminescence, uHTS, primary screen (AID 1578)
T1 sequence (whole entry): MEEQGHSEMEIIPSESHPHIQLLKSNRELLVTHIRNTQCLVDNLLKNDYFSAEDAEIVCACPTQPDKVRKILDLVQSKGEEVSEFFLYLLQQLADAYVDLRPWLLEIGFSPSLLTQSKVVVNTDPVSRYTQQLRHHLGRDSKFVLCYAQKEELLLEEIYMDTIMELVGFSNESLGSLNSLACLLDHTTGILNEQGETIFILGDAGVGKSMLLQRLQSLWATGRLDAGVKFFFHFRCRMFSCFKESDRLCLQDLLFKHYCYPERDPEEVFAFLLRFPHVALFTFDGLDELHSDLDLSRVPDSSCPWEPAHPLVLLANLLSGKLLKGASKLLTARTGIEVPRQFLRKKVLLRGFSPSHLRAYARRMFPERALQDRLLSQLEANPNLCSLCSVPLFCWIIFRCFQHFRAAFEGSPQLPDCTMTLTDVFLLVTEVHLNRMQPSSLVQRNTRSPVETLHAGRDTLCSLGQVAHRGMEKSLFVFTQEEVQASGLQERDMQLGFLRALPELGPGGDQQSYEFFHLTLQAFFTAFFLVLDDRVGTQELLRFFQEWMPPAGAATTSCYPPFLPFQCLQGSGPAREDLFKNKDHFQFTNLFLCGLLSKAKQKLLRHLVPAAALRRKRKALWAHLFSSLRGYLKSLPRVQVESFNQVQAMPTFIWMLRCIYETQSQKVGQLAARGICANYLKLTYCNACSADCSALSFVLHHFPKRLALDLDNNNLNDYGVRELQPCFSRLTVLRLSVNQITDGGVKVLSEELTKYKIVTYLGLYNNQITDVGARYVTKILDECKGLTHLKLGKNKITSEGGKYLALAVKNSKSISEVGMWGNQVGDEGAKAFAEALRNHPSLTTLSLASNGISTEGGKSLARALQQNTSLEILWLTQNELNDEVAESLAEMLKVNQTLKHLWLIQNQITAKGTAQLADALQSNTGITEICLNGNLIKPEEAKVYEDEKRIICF

| SMILES | outcome |
| --- | --- |
| O=C(/C=C/c1ccc([N+](=O)[O-])s1)N1CCCCC1 | active |
| C=CS(=O)(=O)c1ccc(Oc2ccc(S(=O)(=O)C=C)cc2)cc1 | active |
| O=c1cc(C(F)(F)F)[nH]c2ccc(OC(F)(F)F)cc12 | active |
| CC1=Nc2ccccc2/C1=C/c1sc(=N)n(-c2nccs2)c1O | active |
| C/C(=N\NC(=O)C(C)Oc1ccc([N+](=O)[O-])cc1)c1ccccn1 (centres undefined) | active |
| COc1ccc2c(c1OC)C(=O)OC2Nc1nc(-c2ccccc2)cs1 (centres undefined) | active |
| CCC(C)N(CC(=O)Nc1cccc(C)c1C)C(=O)CCl (centres undefined) | active |
| O=S1(=O)Nc2c(ccc3cccnc23)-c2ccccc21 | active |
| Cc1cc(C)cc(NC(=O)CSc2nnc(Cc3cccn3C)n2-c2ccc(F)cc2)c1 | active |
| N#C/C(=C(/O)COc1ccc(Cl)cc1)c1nc2ccccc2s1 | active |
| S=C(NCCc1ccccc1)Nc1cccc2cnccc12 | active |
| Cc1ccccc1-c1cc(C(=O)Nc2sc(C(=O)OC(C)C)c(C)c2C#N)c2ccccc2n1 | active |
| Cn1c(=O)[nH]c(=O)c2c1nc([N+](=O)[O-])n2Cc1ccccc1 | active |
| COc1ccc(C(C(=O)NC2CCCCC2)N(C(=O)CCl)c2cccc(Cl)c2)cc1 (centres undefined) | active |
| COc1cc(F)ccc1CN1CCC(C(=O)Nc2ccc(Oc3ccccc3)nc2)CC1 | active |
| CC(/C=C/c1ccccc1)=N/NC(=O)c1cc([N+](=O)[O-])cc([N+](=O)[O-])c1 | active |
| CCOC(=O)c1c(N2C(=O)Nc3cc(Cl)c(Cl)cc3N2O)sc2c1CCCCC2 | active |
| COc1ccc(-c2[nH]ncc2-c2ccc3c(c2)OCCO3)c(O)c1 | active |
| O=C1N/C(=N\N=C\c2ccccn2)SC1Cc1cccc(SC(F)F)c1 (centres undefined) | active |
| O=C(N/N=C/c1ccccn1)c1cc(-c2ccccc2)nc2ccccc12 | active |
| COc1cccc(NC(=O)Nc2nc(-c3ccc(OC)c(OC)c3)cs2)c1 | active |
| Cc1c(C#N)c(NC(=O)CCl)n(Cc2ccccc2)c1C | active |
| Nc1ncc([N+](=O)[O-])c(N2CCCCCC2)n1 | active |

| SMILES | outcome |
| --- | --- |
| COc1ccc(NS(=O)(=O)c2cccc(NC(=O)c3ccc(S(=O)(=O)N4CCCCCC4)cc3)c2)cc1 | active |
| Cc1ccc(Cl)c(NC(=O)COC(=O)c2ccccc2C(=O)c2ccc(Cl)c([N+](=O)[O-])c2)c1Cl | active |
| CCCCCCCCC[n+]1cccc2c3ccccc3ccc21.[Br-] | active |
| COc1ccccc1-c1cc(C(F)(F)F)nc(S(C)(=O)=O)n1 | active |
| O=C(CSc1nnc2c(n1)[nH]c1ccccc12)NC1CCCCC1 | active |
| O=C(Nc1nnc(-c2ccc3c(c2)CCCC3)o1)c1ccccc1Cl | active |
| Cn1c(=O)c(C(=O)CCl)c(N)n(Cc2ccccc2)c1=O | active |
| Cc1cccc(Sc2c(C=O)c3ccccc3n2C)c1 | active |
| C=C(C)C(=O)O[C@H]1C/C(C)=C\C(=O)/C=C(\C)[C@H](O)[C@@H]2OC(=O)C(=C)[C@@H]21 | active |
| S=c1[nH]nc(-c2cc(-c3ccccc3)n[nH]2)n1/N=C/C(Br)=C/c1ccccc1 | active |
| N#Cc1ccc(C(=O)Nc2nc(-c3cccs3)c(C(=O)C(F)(F)F)s2)cc1 | active |
| COc1cc(NS(=O)(=O)c2ccc3ccccc3c2)c2ncccc2c1 | active |
| Cl.c1ccc(CNc2ncnc3ccccc23)cc1 | active |
| N#C/C(=C(/O)COC(=O)COc1ccc(Cl)cc1)c1nc2ccccc2[nH]1 | active |
| Cc1ccc(S(=O)(=O)CC#CCOC(=O)c2ccc([N+](=O)[O-])cc2)cc1 | active |
| O=C(OCn1ncc(Br)c(Br)c1=O)c1ccc(F)cc1 | active |
| Cc1sc2ncnc(Sc3nnnn3-c3ccc(Cl)cc3)c2c1C | active |
| Cc1ccc(-n2ncc3c2CCCC3NC(=O)c2ocnc2C)cc1C (centres undefined) | active |
| O=[N+]([O-])c1nn(-c2ccc3c(c2)OCCO3)n(O)c1=Nc1ccccc1 | active |
| O=C(NCc1cccnc1)/C(=C\c1ccc(-c2ccc(Cl)c(Cl)c2)o1)S(=O)(=O)c1ccccc1 | active |
| Nc1cc2ccncc2c2ccccc12 | active |
| O=C(N/N=C/c1ccccn1)c1cc(-c2ccc(Cl)cc2)nc2ccccc12 | active |
| CC1=C(C(=O)OCc2ccc3c(c2)OCO3)C(c2ccc(O)c([N+](=O)[O-])c2)NC(=O)N1 (centres undefined) | active |

| SMILES | outcome |
| --- | --- |
| O=C(CNC(=O)OCc1ccccc1)Oc1cc2oc(=O)cc(-c3ccccc3)c2cc1Cl | active |
| Cl.O=[N+]([O-])c1ccc2ncnc(N3CCN(Cc4ccc5c(c4)OCO5)CC3)c2c1 | active |
| CCCS(=O)(=O)c1nnnn1-c1cccc(OC)c1 | active |
| CC(=O)c1cn(CCOc2cc(C)ccc2C)c2ccccc12 | active |
| Cc1cc2c(NCc3ccccc3)ncnc2s1.Cl | active |
| Cc1sc2nc(SCc3ccc(C(=O)O)cc3)n(Cc3ccco3)c(=O)c2c1C | active |
| CCN(CC)S(=O)(=O)c1cccc(NC(=O)Nc2cccc(C(F)(F)F)c2)c1 | active |
| O=c1[nH]c(-c2ccccn2)nc2sc(-c3ccccc3)cc12 | active |
| CCc1ccc(CN(C)C(=O)c2cc(COc3cccc4cnccc34)on2)cc1 | active |
| Cc1nc(N)c(C#N)c(-c2cccnc2)c1-c1ccccc1 | active |
| COc1ccc(NC(=O)c2ccc(-c3ccccc3)cc2)cc1NS(=O)(=O)c1ccc(F)cc1 | active |
| O=[N+]([O-])c1ccc(NC(=S)NCc2ccc(F)cc2)cc1 | active |
| COc1cc(C(=O)N/N=C(\c2ccccc2)c2ccccn2)cc(OC)c1OC | active |
| O=c1c(C(c2ccccc2)c2c(O)sc3ccccc3c2=O)c(O)sc2ccccc12 | active |
| Br.CCCCCCCCCCn1ccc(=N)cc1 | active |
| O=C(Nc1nnc(-c2ccc3c(c2)CCCC3)o1)c1ccccc1 | active |
| COc1ccc2c(c1)c(C(C)=O)c(C)n2CCc1ccccc1 | active |
| Cc1ccc(-c2noc(CCCC(=O)NC3CCCCC3)n2)cc1 | active |
| Cc1ccc(C(=O)N/N=C/c2ccc([N+](=O)[O-])s2)cc1 | active |
| Cc1c(C(=O)N2CCN(Cc3ccc4c(c3)OCO4)CC2)sc2ncnc(N3CCN(c4ccccc4)CC3)c12 | active |
| COc1ccc(C2=Nn3c(nnc3-c3ccncc3)SC2)cc1 | active |
| O=C(CSc1n[nH]c(-c2ccccn2)n1)Nc1ccc(Cl)cc1 | active |
| O=C(CN1C(=O)c2ccccc2S1(=O)=O)c1ccc2c(c1)OCCCO2 | active |
